Test [1] in a line: Nuclear factor erythroid 2-related factor 2/antioxidant responsive element (Nrf2/ARE) small molecule agonists: luciferase reporter gene qHTS assay in human keratinocytes (AID 1919969). Also: nearly all actives have a fitted effect of over 35% in size.
Test [2] addresses Gonadotropin-releasing hormone receptor (Homo sapiens) (UniProt P30968). Briefly: Human gonadotropin-releasing hormone receptor (GnRHR) small molecule agonists, calcium flux assay in GnRHR-HEK293 cells (AID 1920063). Also: nearly all actives have a fitted effect of over 35% in size. The procedure, abridged:
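Tox21-format agonist screen using human GnRHR-expressing HEK293 cells and a fluorescent calcium dye; kinetic 3-min fluorescence reading after compound addition, 15-point concentration series run in triplicate.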
On the technique in general: Calcium assays in cells follow changes in intracellular calcium, usually with a dye or a luminescent sensor.

In test [3] the target is KiSS-1 receptor (Homo sapiens) (UniProt Q969F8). The test is described as follows: Human kisspeptin (KISS1R) small molecule agonists, calcium flux assay in KISS1R-HEK293 cells (AID 1920064; active = well fitted activation curve with a large enough effect in the repeat runs). Put shortly: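 Intracellular calcium mobilization in KISS1R-HEK293 cells was recorded by fluorescence (Ex/Em 480/540) for 3 min following compound addition to cells pre-loaded 1 h with calcium dye.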

A short description of test [4]: G protein-coupled receptor (GPCR) small molecule agonists, calcium flux assay: HEK293 wild type cell line counter screen (AID 1920065). The procedure, abridged:
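In this agonist-mode screen, ATP is the positive control and DMSO the vehicle. Cells grow 18 h before a 1 h dye incubation at 37 C; signal is taken at Ex/Em 480/540 over 3 min.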

The nature of test [5]: p53 small molecule agonists, cell-based qHTS assay with human liver microsomes (AID 1963577).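 Also: p53 response element beta-lactamase reporter cells with liver microsomes plus NADPH.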 The procedure, abridged: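 16 h, 37 C exposure of p53RE-bla cells to compounds with human liver microsomes and NADPH (0.5 mg/mL final each); detection via LiveBLAzer mixture, 2 h dark at room temperature.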
Test [6] can be described thus: p53 small molecule agonists, cell-based qHTS assay with human liver microsomes: qHTS cell viability counter screen (AID 1963579). Also: nearly all actives have a fitted effect of over 45% in size. Put shortly: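 In this multiplexed counter screen, the reporter plates were subsequently treated with CellTiter-Glo so that cell viability, reflected by luminescence, could be recorded for p53RE-bla cells dosed 16 h with compounds under microsomal activation (HLM and NADPH).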
Background: In qHTS, concentration-response curves come from the screen itself.

Test [7] can be described thus: p53 small molecule agonists, cell-based qHTS assay with rat liver microsomes: qHTS cell viability counter screen (AID 1963580). Also: nearly all actives have a fitted effect of over 45% in size. The procedure, abridged: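 Intracellular ATP, by CellTiter-Glo luminescence, defines viability. HCT-116 p53RE-bla cells, 4,000 per well, were compound-treated in the presence of rat liver microsomes and NADPH for 16 h at 37 C.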
Test [8] in a line: p53 small molecule agonists, cell-based qHTS assay: qHTS cell viability counter screen (AID 1963581). Also: nearly all actives have a fitted effect of over 45% in size. The procedure, abridged:
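Compounds are pinned onto HCT-116 p53RE-bla cells and left 16 h at 37 C. Following the reporter FRET read, ATP is quantified by CellTiter-Glo luminescence after 30 min at room temperature.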

A short description of test [9]: p53 small molecule agonists, cell-based qHTS assay (AID 1963582; active = well fitted activation curve with a large enough effect in the signal ratio in the repeat runs, not every such curve was filed as active; the % refers to the signal ratio). The procedure, abridged:
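Agonist activity was scored from beta-lactamase FRET fluorescence in p53RE-bla cells treated 16 h at 37 C with compounds in DMSO, substrate incubation being 2 h at room temperature.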

In test [10] the target is 5-hydroxytryptamine receptor 2A (Homo sapiens) (UniProt P28223). The test is described as follows: 5-hydroxytryptamine receptor 2A (HTR2A) small molecule antagonists, cell-based qHTS assay (AID 1963586). Also: nearly all actives have a fitted effect of over 45% in size. Put shortly:
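Antagonist-mode intracellular calcium assay: DOI (4 nM) added after 5 min compound pre-incubation at room temperature to dye-loaded HTR2A-CHO cells. Fluorescence followed for 3 min, sampled every second.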

Test [11] shares this target. The test is described as follows: 5-hydroxytryptamine receptor 2A (HTR2A) small molecule agonists, cell-based qHTS assay (AID 1963587). Also: nearly all actives have a fitted effect of over 30% in size. Put shortly: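 Kinetic calcium-flux fluorescence (2 min, 1 sec intervals) after compound addition in agonist mode. HTR2A-CHO cells were cultured 18 h, then dye-loaded 1 h at 37 C.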
Test [12] deals with Muscarinic acetylcholine receptor M1 (Homo sapiens) (UniProt P11229). Briefly: Cholinergic receptor muscarinic 1 (CHRM1) small molecule antagonists, cell-based qHTS assay (AID 1963588). Also: nearly all actives have a fitted effect of over 40% in size. Also: potency is read from the fitted curve at half-maximal effect. Put shortly:
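CHRM1-CHO calcium-flux assay, antagonist mode. Cells were seeded 18 h, dye-loaded 1 h at 37 C and given compound for 5 min at RT, then acetylcholine was added at 50nM. FDSS fluorescence was read 3 min; 15 concentrations, three runs.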

Test [13] shares this target. Briefly: Cholinergic receptor muscarinic 1 (CHRM1) small molecule agonists, cell-based qHTS assay (AID 1963589). Also: nearly all actives have a fitted effect of over 35% in size. The procedure, abridged: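 Stable CHRM1-CHO cells (human receptor) were incubated 18 h, dye-loaded for 1 h at 37 C and exposed to test compounds for agonist activity, with calcium-dependent fluorescence followed kinetically.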
Test [14] deals with Beta-2 adrenergic receptor (Homo sapiens) (UniProt P07550). Briefly: Adrenergic beta2 receptor (ADRB2) small molecule antagonists, cell-based qHTS assay (AID 1963592). Also: series mostly up to about 92 µM; nearly all actives have a fitted effect of over 50% in size. The procedure, abridged: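 Cells (CHO, stable ADRB2 overexpression) incubated 18-20hr at 37C; compounds added from DMSO; agonist mix (1nM isoproterenol, 100uM IBMX, 25uM Ro-20-1724) added; 0.5hr RT; d2-cAMP and anti-cAMP-cryptate added; 1hr RT; 665/615 nm read.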

Test [15] has the same target. Briefly: Adrenergic beta2 receptor (ADRB2) small molecule agonists, cell-based qHTS assay (AID 1963593).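 Also: CHO cells stably overexpressing human ADRB2.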 The procedure, abridged: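 CHO cells stably over-expressing ADRB2 were plated overnight at 37C, then dosed with compounds plus a stimulation mix containing 100uM IBMX and 25uM Ro-20-1724 for 0.5hr at room temperature. cAMP was measured by HTRF competition, 1hr.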

Test [16] concerns the target D(2) dopamine receptor (Homo sapiens) (UniProt P14416). Briefly: Dopamine D2 receptor (DRD2) small molecule agonists, cell-based qHTS assay (AID 1963594). Also: nearly all actives have a fitted effect of over 35% in size. The procedure, abridged: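 cAMP accumulation in DRD2-HEK293 cells measured by HTRF after 1 h detection; compounds added 10 min before NKH477 (200nM […]) forskolin-analogue stimulation, 30 min at room temperature, with Ro20-1724 present at 0.1 mM final.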

For test [17] the target is unchanged. The test is described as follows: Dopamine D2 receptor (DRD2) small molecule antagonists, cell-based qHTS assay (AID 1963595; active = well fitted inhibition curve with a large enough effect in the signal ratio in the repeat runs, with a control signal flat; the % refers to the signal ratio). The procedure, abridged:
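DRD2-HEK293; 0.1 mM Ro20-1724; cpd 10 min RT; NKH477 200 nM + quinpirole 12 nM, 30 min RT; HTRF cAMP (cAMP-d2/anti-cAMP cryptate), 665/620 nm ratio after 1 h.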

A short description of test [18]: p53 small molecule agonists, cell-based qHTS assay with rat liver microsomes (AID 1963578). Put shortly: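 With rat liver microsomes and NADPH present (0.5 mg/mL final each), p53RE-bla cells are treated with compound for 16 h at 37 C. LiveBLAzer detection mixture is then applied for 2 h at room temperature in the dark.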
A short description of test [19]: cAMP Responsive Elements (CRE) small molecule antagonists, cell-based qHTS assay (AID 1963591; active = well fitted inhibition curve with a large enough effect in the signal ratio in the repeat runs, not every such curve was filed as active; the % refers to the signal ratio). The procedure, abridged:
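qHTS in CRE-bla HEK 293T cells: compound in DMSO, then 0.25 uM NKH477 (final), 3 h at 37 °C/5% CO2; beta-lactamase FRET read-out after 2 h substrate incubation.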

Test [20] is described as follows: cAMP Responsive Elements (CRE) small molecule agonists, cell-based qHTS assay (AID 1963590). Put shortly: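 FRET-based beta-lactamase readout (LiveBLAzer B/G, 2 h RT) quantified CRE activation in HEK 293T CRE-bla cells after 3 h treatment with DMSO-dissolved compounds.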

Records with an inconclusive call do not appear. Calls of active or inactive are those of the source. Unless noted, calls follow the shape of the full dose curve.

Sequence of KiSS-1 receptor (Homo sapiens) (Q969F8 whole entry, looked up): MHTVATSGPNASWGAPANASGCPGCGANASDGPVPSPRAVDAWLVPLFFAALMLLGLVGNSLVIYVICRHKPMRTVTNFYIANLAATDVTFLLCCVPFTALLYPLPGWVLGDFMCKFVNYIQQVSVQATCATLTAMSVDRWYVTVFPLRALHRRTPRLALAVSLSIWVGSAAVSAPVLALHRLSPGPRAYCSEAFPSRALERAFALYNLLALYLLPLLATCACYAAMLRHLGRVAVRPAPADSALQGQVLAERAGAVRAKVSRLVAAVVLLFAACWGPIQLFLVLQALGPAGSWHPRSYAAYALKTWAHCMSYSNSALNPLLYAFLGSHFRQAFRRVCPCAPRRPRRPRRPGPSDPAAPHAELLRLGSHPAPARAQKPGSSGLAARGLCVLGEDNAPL
Sequence of 5-hydroxytryptamine receptor 2A (Homo sapiens) (P28223 whole entry, looked up): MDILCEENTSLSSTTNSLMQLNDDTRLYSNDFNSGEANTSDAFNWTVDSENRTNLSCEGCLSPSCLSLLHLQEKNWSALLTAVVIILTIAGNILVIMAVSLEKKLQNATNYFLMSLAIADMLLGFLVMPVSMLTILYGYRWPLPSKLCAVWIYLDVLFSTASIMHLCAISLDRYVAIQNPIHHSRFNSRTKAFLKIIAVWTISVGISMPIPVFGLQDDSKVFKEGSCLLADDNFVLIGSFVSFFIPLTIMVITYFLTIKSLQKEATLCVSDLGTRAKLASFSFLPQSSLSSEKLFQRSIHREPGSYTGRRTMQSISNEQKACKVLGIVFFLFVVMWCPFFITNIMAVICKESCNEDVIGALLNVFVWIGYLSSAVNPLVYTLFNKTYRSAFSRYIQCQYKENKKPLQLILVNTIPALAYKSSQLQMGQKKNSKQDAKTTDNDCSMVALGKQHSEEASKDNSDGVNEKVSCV
Sequence of Muscarinic acetylcholine receptor M1 (Homo sapiens) (P11229 whole entry, looked up): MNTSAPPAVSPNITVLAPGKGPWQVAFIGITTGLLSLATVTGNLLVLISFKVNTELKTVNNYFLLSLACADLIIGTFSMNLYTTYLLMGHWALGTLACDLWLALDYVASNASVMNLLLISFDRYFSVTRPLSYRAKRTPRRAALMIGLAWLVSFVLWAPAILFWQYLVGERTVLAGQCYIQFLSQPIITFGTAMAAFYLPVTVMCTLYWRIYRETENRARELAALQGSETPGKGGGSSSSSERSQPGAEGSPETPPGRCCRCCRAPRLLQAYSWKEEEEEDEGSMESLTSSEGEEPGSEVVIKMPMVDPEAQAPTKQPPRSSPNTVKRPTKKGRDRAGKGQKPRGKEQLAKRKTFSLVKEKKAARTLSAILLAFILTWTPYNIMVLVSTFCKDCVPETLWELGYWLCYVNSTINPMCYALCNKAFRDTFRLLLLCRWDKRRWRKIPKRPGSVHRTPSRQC
Sequence of Gonadotropin-releasing hormone receptor (Homo sapiens) (P30968 whole entry, looked up): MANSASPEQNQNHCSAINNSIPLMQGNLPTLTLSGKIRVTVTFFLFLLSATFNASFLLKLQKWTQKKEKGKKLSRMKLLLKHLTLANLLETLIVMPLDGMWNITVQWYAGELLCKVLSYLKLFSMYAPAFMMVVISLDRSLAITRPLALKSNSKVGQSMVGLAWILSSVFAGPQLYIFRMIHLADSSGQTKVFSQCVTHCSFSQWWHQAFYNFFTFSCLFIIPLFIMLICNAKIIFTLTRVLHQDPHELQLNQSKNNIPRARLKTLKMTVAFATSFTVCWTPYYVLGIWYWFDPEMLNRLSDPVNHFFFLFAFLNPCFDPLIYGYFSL
Sequence of D(2) dopamine receptor (Homo sapiens) (P14416 whole entry, looked up): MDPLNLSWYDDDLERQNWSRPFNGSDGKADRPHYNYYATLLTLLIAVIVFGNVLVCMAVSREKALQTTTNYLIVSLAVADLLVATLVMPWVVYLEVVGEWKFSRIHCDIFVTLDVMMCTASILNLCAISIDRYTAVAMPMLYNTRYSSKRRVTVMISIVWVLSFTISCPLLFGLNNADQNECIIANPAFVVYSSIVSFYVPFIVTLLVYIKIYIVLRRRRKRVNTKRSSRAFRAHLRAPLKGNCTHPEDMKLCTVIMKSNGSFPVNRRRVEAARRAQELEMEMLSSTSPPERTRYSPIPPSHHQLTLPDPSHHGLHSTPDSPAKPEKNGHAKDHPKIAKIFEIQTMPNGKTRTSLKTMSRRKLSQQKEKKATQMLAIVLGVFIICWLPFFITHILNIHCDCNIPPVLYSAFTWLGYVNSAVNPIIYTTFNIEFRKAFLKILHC
Sequence of Beta-2 adrenergic receptor (Homo sapiens) (P07550 whole entry, looked up): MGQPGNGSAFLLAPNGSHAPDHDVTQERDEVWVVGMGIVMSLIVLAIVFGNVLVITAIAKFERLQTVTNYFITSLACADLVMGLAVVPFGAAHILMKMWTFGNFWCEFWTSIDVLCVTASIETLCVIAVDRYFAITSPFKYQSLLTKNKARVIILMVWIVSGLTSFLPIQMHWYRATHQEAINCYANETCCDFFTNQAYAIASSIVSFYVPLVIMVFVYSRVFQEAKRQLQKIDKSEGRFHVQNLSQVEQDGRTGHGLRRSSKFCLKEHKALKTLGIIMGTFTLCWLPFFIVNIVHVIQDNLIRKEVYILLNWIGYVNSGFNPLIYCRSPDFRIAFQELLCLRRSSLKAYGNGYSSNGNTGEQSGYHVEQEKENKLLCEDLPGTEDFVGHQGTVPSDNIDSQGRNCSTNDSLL

For `NC(=O)Nc1ccccc1`, the Potency entry in test [1], in test [2], in test [3], in [4], in [5] and in test [6] was “inactive” in each case. In addition, the Potency entry in test [7], in test [8], in test [9], in test [10], in test [11] and in test [12] was “inactive” throughout. Also, the Potency result in test [13], in test [14], in test [15], in test [16] and in test [17] was “inactive” throughout.

As for `C[C@@H]1CCN(C(=O)[C@H](CCCN=C(N)N)NS(=O)(=O)c2cccc3c2NC[C@H](C)C3)[C@@H](C(=O)O)C1`, the Potency result in test [1], in test [2], in test [3], in test [4], in [5] and in [18] was “inactive” each time. In addition, the Potency entry in [6], in test [7], in test [8], in [10], in test [11] and in test [12] was “inactive” each time. In addition, the Potency entry in test [13], in test [19], in test [14], in test [16] and in test [17] was “inactive” each time.

On to `CCOC(=O)c1ccc(O)c(O)c1`, for which the Potency entry in [1], in test [2], in test [3], in test [4], in test [5] and in test [18] was “inactive” each time. The Potency result in test [6], in test [7], in test [9], in test [10], in test [11] and in test [12] was “inactive” in each case. Besides, the Potency entry in test [13], in test [20], in [19], in [14], in [15] and in [16] was “inactive” each time. Also, the Potency entry in [17] is “inactive”.

With `Cc1nc(-c2ccc3c(c2)CCN(CCC2CCC(NC(=O)/C=C/c4ccc(F)cc4)CC2)CC3)no1` (centres undefined), the Potency entry in test [1], in test [2], in [3], in [4], in test [5] and in test [18] was “inactive” throughout. Further, the Potency result in test [7], in test [8], in test [9], in test [10], in test [11] and in test [13] was “inactive” in each case. Also, the Potency entry in test [20], in test [14], in test [15], in test [16] and in [17] was “inactive” in each case. The Potency in test [12] was 266 nM (active).

Turning to `COc1cc(C)c(Cc2cnc(N)nc2N)cc1OC`, the Potency result in [1], in [2], in test [3], in [4], in [5] and in [18] was “inactive” each time. The Potency result in test [6], in [7], in [8], in [10], in test [11] and in test [12] was “inactive” throughout. The Potency entry in test [13], in test [20], in test [19], in test [14], in [15] and in test [16] was “inactive” throughout. Also, in test [17], the Potency entry was “inactive”.

With `C=C[Si](OC(=C)C)(OC(=C)C)OC(=C)C`, the Potency entry in [1], in [2], in [3], in test [4], in test [5] and in test [6] was “inactive” throughout. Further, the Potency entry in test [7], in [8], in [9], in test [10], in test [11] and in test [12] was “inactive” throughout. Moreover, the Potency entry in test [13], in test [20], in [19], in test [16] and in [17] was “inactive” throughout.

Turning to `CC(C)CC(C)(N)C#N` (centres undefined), the Potency result in [1], in [2], in test [3], in [4], in test [5] and in test [6] was “inactive” throughout. In addition, the Potency entry in test [7], in test [8], in test [9], in test [11], in test [12] and in test [13] was “inactive” each time. Also, the Potency entry in test [20], in test [19], in test [14], in [16] and in test [17] was “inactive” in each case.

The values above are taken from PubChem BioAssay (Tox21).
